We go through 16 molecules from PubChem BioAssay (NCATS).

Each structure is given as a SMILES string. Activity calls are given as the source filed them. Calls follow the shape of the dose curve; as a rule, active = well fitted curve in the direction sought with a large enough effect; inconclusive = small, poorly fitted or top-dose-only effect, or another doubt; inactive = no such curve, though single readings can be large or run the other way.

The nature of the experiment: qHTS for compounds that reverse cellular toxicity of Amyloid beta (A-beta) peptide in yeast: LOPAC Validation Assay (AID 720559). The following applies: yeast expressing A-beta; series mostly up to 46.1 µM; growth rescue, positive = activation: at the top concentration. From the text: The A-beta peptide is produced by the processing of the amyloid precursor protein (APP) by two proteases, beta and gamma secretases. […] A-beta42 is regarded as the most amyloidogenic form due to its hydrophobicity; however, precisely how A-beta42 induces neurotoxicity is unclear. To understand further this biology and its potential therapeutic implications for human neurodegenerative disease, a quantitative high-throughput screen for compounds that reverse the cellular toxicity of the A-beta peptide was developed.
A yeast based screen was used because it recapitulates the salient feature of protein mis-folding disorder accurately. This cell-based phenotypic screen provides a significant, unbiased advantage by letting the compounds and models inform us which proteins or pathways are most relevant. The ideal chemical candidates would therefore have activity in both our primary yeast and secondary neuronal toxicity assays, as well as in mouse models. They will be valuable tools for dissecting diverse protein homeostasis pathologies and could potentially become the focus for future pre-clinical development. For this […] assay, inhibition of A-beta rescues the toxic effect in the yeast cell, resulting in increase of signals.
NIH Chemical Genomics Center [NCGC]
NIH Molecular Libraries Probe Centers Network [MLPCN]
Assay Submitter (PI): Susan Lindquist, Whitehead Institute, Massachusetts Institute of Technology
[1] Vassar R,et al (1999). Beta-secretase cleavage of Alzheimer's amyloid precursor protein by the transmembrane aspartic protease BACE. Science. 286: 735-741.
[2] Yan R, et al (1999). Membrane-anchored aspartyl protease with Alzheimer's disease beta-secretase activity. Nature.
Two and a half microliter / well of yeast growth medium were dispensed in a 1536 assay plate. Compounds were pinned using the Kalypsys robotic system followed by addition of 2.5 uL / well yeast solution. The assay plates were incubated at 30 C. After 48 hr, the absorbance signal at 600 nm was obtained using the PerkinElmer ViewLux plate reader to assess yeast growth. The data was normalized to the positive control of an equimolar mixture of ferric chloride (FeCl3) and clioquinol and to the negative control DMSO.
A general note: In qHTS, concentration-response curves come from the screen itself.
Regarding `CC(=O)N1CCN(c2ccc(OC[C@H]3CO[C@](Cn4ccnc4)(c4ccc(Cl)cc4Cl)O3)cc2)CC1`, the “growth rescue, positive = activation” value was -48.1% (inactive).

As for `CC(NC(C)(C)C)C(=O)c1cccc(Cl)c1` (stereo unspecified), the “growth rescue, positive = activation” value is 4.31% (inactive).

As for `O=C(CCCN1CCC2(CC1)C(=O)NCN2c1ccccc1)c1ccc(F)cc1`, the “growth rescue, positive = activation” value was -8.58% (inactive).

For `COc1ccc2c(c1OC)C(=O)O[C@H]2[C@@H]1c2cc3c(cc2CCN1C)OCO3`, the “growth rescue, positive = activation” value was 2.42% (inactive).

Take `C=C(C)[C@H]1CN[C@H](C(=O)O)[C@H]1CC(=O)O`: the “growth rescue, positive = activation” value was -1.26% (inactive).

Turning to `O=P1(N(CCCl)CCCl)NCCCO1` (stereo unspecified), the “growth rescue, positive = activation” value was -2.09% (inactive).

Turning to `CC(C)c1cccc(C(C)C)c1O`, the “growth rescue, positive = activation” value is -3.43% (inactive).

With `Cc1ncsc1CCCl`, the “growth rescue, positive = activation” value was -4.27% (inactive).

For the molecule `O=c1[nH]oc2c1CCNC2`, the “growth rescue, positive = activation” value was -2.12% (inactive).

For `CN1C(=O)CCS(=O)(=O)C1c1ccc(Cl)cc1` (stereo unspecified), the “growth rescue, positive = activation” value was -2.93% (inactive).

For `CC(C)(C)NCC(O)c1ccccc1Cl` (stereo unspecified), the “growth rescue, positive = activation” value is -4.42% (inactive).

For the molecule `CCC1(c2ccc(N)cc2)CCC(=O)NC1=O` (stereo unspecified), the “growth rescue, positive = activation” value was 0.448% (inactive).

In the case of `CCCCC/C=C\C/C=C\C/C=C\C/C=C\CCCC(=O)NCC(=O)O`, the “growth rescue, positive = activation” value is 3.34% (inactive).

Turning to `O=C(O)CCCc1ccc(N(CCCl)CCCl)cc1`, the “growth rescue, positive = activation” value is -0.288% (inactive).

For the molecule `NCCc1ccc(O)cc1`, the “growth rescue, positive = activation” value is -2.82% (inactive).

On to `CC(C)N(CCC(C(N)=O)(c1ccccc1)c1ccccn1)C(C)C` (stereo unspecified), for which the outcome was inactive.
